Assay results reported in PubChem BioAssay (NCATS).
Inconclusive results are not listed. Entries that show only a call come without a potency. Calls of active or inactive are those of the source. Calls come from the whole dose curve; as a rule, active = well fitted curve in the direction sought with a large enough effect; inconclusive = small, poorly fitted or top-dose-only effect, or another doubt; inactive = no such curve, though single readings can be large; an effect the other way counts as inactive or inconclusive.

How the values were obtained:
[1] = Quantitative highthroughput screen to assess conditional lethalithy of NOMO1 cells grown in RPMI1640 with dialyzed fetal bovine serum (RPMI+ds) (AID 1963877); note: nearly all actives have a fitted effect of over 30% in size; note: potency is the fitted concentration of half-maximal effect; for viability: series mostly up to about 46 µM
Outline: (§1)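 Each medium arm—HPLM with 10% dialyzed FBS, or RPMI1640 with 5 mM glucose and 10% untreated or dialyzed FBS—was screened against an 11-point, 3-fold compound titration for 48 h at 37 °C, with CellTiter-Glo luminescence as endpoint.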

[2] = Quantitative highthroughput screen to assess conditional lethalithy of NOMO1 cells grown in Human Plasma-Like Medium with dialyzed fetal bovine serum (HPLM+ds) (AID 1963878); note: nearly all actives have a fitted effect of over 35% in size; note: potency is the fitted concentration of half-maximal effect
Outline: as §1

[3] = Quantitative highthroughput screen to assess conditional lethalithy of P12 Ichikawa cells grown in Human Plasma-Like Medium with dialyzed fetal bovine serum (HPLM+ds) (AID 1963879); conditions: Potency: viability; note: nearly all actives have a fitted effect of over 35% in size; note: potency is the fitted concentration of half-maximal effect; for viability: series mostly up to about 46 µM
Outline: as §1

[4] = Quantitative highthroughput screen to assess conditional lethalithy of P12 Ichikawa cells grown in RPMI1640 with untreated serum (RPMI+s) (AID 1963881); conditions: Potency: viability; note: nearly all actives have a fitted effect of over 35% in size; note: potency is the fitted concentration of half-maximal effect; for viability: series mostly up to about 46 µM
Outline: as §1

[5] = Quantitative highthroughput screen to assess conditional lethalithy of SEM cells grown in RPMI1640 with unreated serum (RPMI+s) (AID 1963883); note: nearly all actives have a fitted effect of over 35% in size; note: potency is the fitted concentration of half-maximal effect
Outline: as §1

[6] = Quantitative highthroughput screen to assess conditional lethalithy of SEM cells grown in RPMI1640 with dialyzed fetal bovine serum (RPMI+ds) (AID 1963884); note: nearly all actives have a fitted effect of over 35% in size; note: potency is the fitted concentration of half-maximal effect; for viability: series mostly up to about 46 µM
Outline: as §1

[7] = Cellular viability qHTS for adrenocortical cancer (ACC) cell line SW-13 (AID 1963989); conditions: SW-13 ACC cells viability, CellTiter-Glo, 48 h; activity (max response): hits give low values;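 note: cells grown in serum-free medium with ITS supplement; nearly all actives have a fitted effect of over 65% in size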
Outline: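 SW-13 cells in ITS-supplemented serum-free DMEM were plated overnight, then exposed for 48 h at 37C to compound titrations (up to 46 uM final). Viability was read by CellTiter-Glo luminescence; four-parameter logistic fits gave IC50 and efficacy.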

[8] = Cellular viability qHTS for adrenocortical cancer (ACC) cell line NCI-H295R (AID 1963990); note: nearly all actives have a fitted effect of over 60% in size
Outline: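 Luminescent ATP read-out (CellTiter-Glo, 20 min RT) after 48 h drug exposure of NCI-H295R cells; a titration up to 46 uM final. Data normalized to doxorubicin (100% inhibition) and DMSO (0%); 4-parameter fit gives IC50, max response.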

[9] = Quantitative highthroughput screen to assess conditional lethalithy of NOMO1 cells grown in RPMI1640 with untreated serum (RPMI+s) (AID 1963876); note: nearly all actives have a fitted effect of over 35% in size; note: potency is the fitted concentration of half-maximal effect
Outline: as §1

[10] = Quantitative highthroughput screen to assess conditional lethalithy of SEM cells grown in Human Plasma-Like Medium with dialyzed fetal bovine serum (HPLM+ds) (AID 1963882); note: nearly all actives have a fitted effect of over 35% in size; note: potency is the fitted concentration of half-maximal effect; for viability: series mostly up to about 46 µM
Outline: as §1

[11] = Quantitative highthroughput screen to assess conditional lethalithy of P12 Ichikawa cells grown in RPMI1640 with dialyzed fetal bovine serum (RPMI+ds) (AID 1963880); conditions: Potency: P12-Ichikawa viability
Outline: as §1

## CCOC(=O)c1c(C(C#N)=CN)c2ccc(Cl)c(Cl)c2n1C
[1]
  Potency: inactive
[2]
  Potency: inactive
[3]
  Potency: inactive
[4]
  Potency: inactive
[5]
  Potency: 18.7 µM (active)
[6]
  Potency: inactive
[7]
  activity (max response): -1.19% (inactive)
[8]
  Potency: inactive

## CCN(CC)C(=O)c1ccc(C2=CC3(CCNCC3)Oc3cccc(O)c32)cc1
[3]
  Potency: inactive
[4]
  Potency: inactive
[5]
  Potency: inactive
[8]
  Potency: inactive

## CC(C)(C)[C@]1(O)C[C@@H]2OC(=O)C[C@@]23C(=O)O[C@@H]2OC(=O)[C@H](O)C213 (stereo partly drawn)
[9]
  Potency: inactive
[10]
  Potency: inactive
[5]
  Potency: inactive

## COc1cc(C(=O)N2CC[C@@H](O)[C@@H](N)C2)cc2nc(-c3cc4ccccc4n3CC3CC3)n(C)c12
[1]
  Potency: 1.17 µM (active)
[5]
  Potency: 0.186 µM (active)

## COc1ccc2c(c[n+](C)c3c4cc5c(cc4ccc23)OCO5)c1OC
[3]
  Potency: 16.6 µM (active)
[4]
  Potency: 11.8 µM (active)
[10]
  Potency: 14.8 µM (active)
[5]
  Potency: 8.33 µM (active)

## C[C@@H]1[C@@H](C(=O)C[C@H]2O[C@@H]3O[C@]4(C)CC[C@@H]5[C@H](C)CC[C@@H]([C@H]2C)[C@@]35OO4)O[C@@H]2O[C@]3(C)CC[C@H]4[C@H](C)CC[C@@H]1[C@@]24OO3
[4]
  Potency: 23.5 µM (active)
[10]
  Potency: 26.4 µM (active)
[5]
  Potency: 14.8 µM (active)
[6]
  Potency: 23.5 µM (active)

## c1cc2c(cc1[C@H]1OC[C@H]3[C@H]1CO[C@H]3c1ccc3c(c1)OCO3)OCO2
[2]
  Potency: inactive
[3]
  Potency: inactive
[10]
  Potency: inactive

## COc1cccc2c1[C@]13CCN(CC4CC4)[C@H](C2)[C@]1(OC)CCC(=O)C3
[2]
  Potency: inactive
[3]
  Potency: inactive
[4]
  Potency: inactive

## NC1CC1c1ccccc1 (stereo not drawn)
[9]
  Potency: inactive
[4]
  Potency: inactive
[10]
  Potency: inactive
[5]
  Potency: inactive
[6]
  Potency: inactive

## CC(=CCCC1=CCC(C2=CC(=O)OC2O)OC1O)CCC1=C(C)CCCC1(C)C (stereo not drawn)
[2]
  Potency: inactive
[3]
  Potency: inactive
[4]
  Potency: inactive

## CC(=O)OCC1=C(C(=O)O)N2C(=O)[C@@H](N)[C@@H]2SC1
[3]
  Potency: 1.48 µM (active)
[4]
  Potency: 1.48 µM (active)
[10]
  Potency: inactive
[6]
  Potency: inactive

## O=C1CCC[C@@H]2[C@H]3CCCN4CCC[C@@H](CN12)[C@@H]34
[3]
  Potency: inactive
[5]
  Potency: inactive

## CC(=O)O[C@@]12CO[C@H]1C[C@H](O)[C@@]1(C)C(=O)[C@H](O)C3=C(C)[C@@H](O)C[C@@](O)([C@@H](OC(=O)c4ccccc4)[C@@H]21)C3(C)C
[1]
  Potency: 13.2 µM (active)
[11]
  Potency: 11.8 µM (active)

## COc1ccc2c(c1)[C@]13CCCCC1C(C2)N(C)CC3 (stereo partly drawn)
[9]
  Potency: inactive
[4]
  Potency: inactive
[6]
  Potency: inactive

## c1ccc2c(CN3CCNCC3)cccc2c1
[2]
  Potency: inactive
[10]
  Potency: inactive
[5]
  Potency: inactive
[6]
  Potency: inactive
[7]
  activity (max response): 3.38% (inactive)
[8]
  Potency: inactive

## CC1=C2C[C@@H]3[C@@H](CC=C4C[C@@H](O)CC[C@@]43C)[C@@H]2CC[C@]12O[C@H]1C[C@H](C)CN[C@H]1[C@H]2C
[9]
  Potency: inactive
[4]
  Potency: inactive

## C[C@@]12OC(=O)[C@]1([C@@H](O)[C@@H]1C=CCCC1)NC(=O)[C@H]2CCCl
[1]
  Potency: 0.209 µM (active)
[4]
  Potency: 0.235 µM (active)
[10]
  Potency: 0.0526 µM (active)
[5]
  Potency: 0.0526 µM (active)

## CC1=NN=C(c2ccc(N)cc2)c2cc3c(cc2C1)OCO3
[9]
  Potency: inactive
[10]
  Potency: inactive

## CO[C@H]1CCC(O[C@H]2C[C@H]([C@]3(C)CC[C@]4(C[C@H](O)[C@@H](C)[C@@H]([C@@H](C)C=C(C)C(=O)[C@H](C)C[C@H](C)C(=O)O)O4)O3)O[C@]3(O[C@@H]([C@H]4O[C@@](O)(CO)[C@H](C)C[C@H]4C)C[C@H]3C)[C@H]2C)O[C@H]1C (stereo partly drawn)
[9]
  Potency: 18.7 µM (active)
[3]
  Potency: 3.72 µM (active)
[5]
  Potency: 1.87 µM (active)

## C[C@H]1CCCC=CC2C[C@H](O)C[C@@H]2[C@H](O)C=CC(=O)O1 (stereo partly drawn)
[1]
  Potency: 0.0012 µM (active)
[2]
  Potency: inactive

## C=CCON=C(C[C@H]1O[C@@H]2O[C@]3(C)CC[C@@H]4[C@H](C)CC[C@@H]([C@H]1C)[C@@]24OO3)[C@H]1O[C@@H]2O[C@]3(C)CC[C@H]4[C@H](C)CC[C@@H]([C@@H]1C)[C@@]24OO3
[9]
  Potency: 0.833 µM (active)
[5]
  Potency: 1.05 µM (active)

## Cc1c(N)nc([C@H](CC(N)=O)NC[C@@H](N)C(N)=O)nc1C(=O)N[C@H](C(=O)N[C@@H](C)[C@H](O)[C@@H](C)C(=O)N[C@@H](C(=O)NCCc1nc(-c2nc(C(=O)NCCC[S+](C)C)cs2)cs1)[C@@H](C)O)C(O[C@H]1O[C@H](CO)[C@H](O)[C@@H](O)[C@@H]1O[C@H]1O[C@H](CO)[C@@H](O)[C@H](OC(N)=O)[C@H]1O)c1cnc[nH]1 (stereo partly drawn)
[2]
  Potency: 0.935 µM (active)
[6]
  Potency: 4.18 µM (active)
